Marburg entry inh = blocks Marburg virus binding to or entry into cells; 1.8% of 300,000 active; Potency, µM (highest dose often 37.8 µM), without a hit: top-dose activity change, negative = inhibition, actives largely listed as inhibitors; Marburg virus pseudotyped entry inhibition, cell reporter; calls by dose curve; tested in HEK293 cells
HCV inhibitor = HCV inhibition; Huh7.5.1 HCVcc-Cre infection, luciferase reporter, 44 h; Potency, µM (series often up to 41.8 µM), for inactives: top-dose activity change, negative = inhibition, usual class: inhibitors; 3.4% of 340,000 active; AID 651820; active means well fitted inhibition curve with a large enough effect; inconclusive means small, poorly fitted or top-dose-only effect, or another doubt; inactive means no such curve, though single readings can be large or run the other way
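Reporter virus HCVcc-Cre (~0.5 moi) infects cells exposed to compound; seeding density 1,000 cells/well with 4 h settling beforehand. Luminescence, 15 sec read, taken 44 h post-infection following a 15 min RT substrate incubation.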
VACV Venus inh = vaccinia inhibition (Venus reporter); Potency, µM (doses to about 36.5 µM), for inactives: at the highest dose activity change, negative = inhibition, hits mostly inhibitors; Vaccinia virus Venus reporter expression, fluorescence; 0.46% of 330,000 active; calls by dose curve; tested in A549 cells; further: nearly all actives have a fitted effect of over 30% in size
VACV mCherry inh = inhibitors of vaccinia virus infection (mCherry reporter signal); Vaccinia virus mCherry reporter infection, fluorescence; Potency, µM (top dose mostly 36.5 µM), for inactives: at the highest dose activity change, negative = inhibition, hits mostly inhibitors; 0.63% of 310,000 active; calls by dose curve; tested in A549 cells; further: nearly all actives have a fitted effect of over 35% in size
FMDV antiviral = antivirals against foot and mouth disease virus; FMDV antiviral cell-based qHTS; Potency, µM (series often up to 57.9 µM), for the others: at the highest dose activity change, negative = inhibition, usual class: inhibitors; 1.2% of 410,000 active; calls by dose curve; tested in HEK293T cells; further: read-out not given here; nearly all actives have a fitted effect of over 45% in size
Lassa entry inh = inhibitors of Lassa virus binding or cell entry | Lassa virus pseudotype entry inhibition, cell reporter | Potency, µM (series often up to 37.9 µM), inactives show at the highest dose activity change, negative = inhibition, usual class: inhibitors | 1.2% of 300,000 active; calls by dose curve; tested in HEK293 cells; further: nearly all actives have a fitted effect of over 50% in size
The depositor's hits bear a star; [ ] = remark or other dose. Sampled rows, rich in hits. Any-hit rate of the full collection: about 5.3%. On the % scale 0 is the no-effect control and ±100 the full control effect; potency means the concentration at half of the fitted maximal effect.

Screening CCCN(C(=O)CCl)C1=CCCCC1 returned Marburg entry inh 4%[46.1 µM], HCV inhibitor 13µM*, VACV Venus inh -11%, VACV mCherry inh -19%, FMDV antiviral inconclusive and Lassa entry inh inconclusive.
Cc1cc2oc(=O)cc(CN3CCN(S(=O)(=O)c4ccc5c(c4)OCCO5)CC3)c2cc1C was read as Marburg entry inh -14%, HCV inhibitor 7.1µM*, FMDV antiviral 11% and Lassa entry inh -23%.
Screening CCN1CCN(CCNC(=O)c2ccc3c(c2)N(Cc2ccc(F)cc2)C(=O)/C(=C/c2ccccc2)S3)CC1 returned Marburg entry inh inconclusive, HCV inhibitor inconclusive, VACV Venus inh inconclusive, VACV mCherry inh inconclusive, FMDV antiviral 6% and Lassa entry inh inconclusive.
O=C(c1ccc2c(c1)OCO2)C1CCCN(Cc2cc(F)ccc2-n2cccn2)C1 (centres undefined) was read as Marburg entry inh inconclusive, HCV inhibitor 8%, VACV Venus inh 6%, VACV mCherry inh 10%, FMDV antiviral 1% and Lassa entry inh -12%.
For O=C(O)c1cccc(C(=O)Nc2cccc(NC(=O)C3CCCO3)c2)c1 (centres undefined) the results were Marburg entry inh 11µM*, HCV inhibitor 28%, VACV Venus inh -15%, VACV mCherry inh inactive, FMDV antiviral inconclusive and Lassa entry inh 10µM*.
Screening NC(=S)NN=C1CCCCCCCCCC1 returned Marburg entry inh -2%, HCV inhibitor 11µM*, VACV Venus inh inconclusive, VACV mCherry inh inconclusive, FMDV antiviral inconclusive and Lassa entry inh -16%.
CN(C)CCNc1cc(-c2ccncc2)nc2ccccc12 was read as Marburg entry inh 6.3µM*, HCV inhibitor -2%, VACV Venus inh -22%, VACV mCherry inh inactive, FMDV antiviral 6% and Lassa entry inh -12%[46.1 µM].
`O=C1c2ccccc2-c2nc3ccccc3nc21` gave Marburg entry inh -4%, HCV inhibitor 14%, FMDV antiviral 23% and Lassa entry inh 26%.
Screening CN(C)CCNC(=O)/C(=C/c1ccc(-c2ccc(Cl)cc2Cl)o1)NC(=O)c1ccccc1 returned Marburg entry inh 6.3µM*, HCV inhibitor 10µM*, VACV Venus inh 11µM*, VACV mCherry inh inconclusive, FMDV antiviral inconclusive and Lassa entry inh inconclusive.
For CCC1(O)CC2CN(CCc3c([nH]c4ccccc34)C(C(=O)OC)(c3cc4c(cc3OC)N(C=O)C3C(O)(C(=O)OC)C(OC(C)=O)C5(CC)C=CCN6CCC43C65)C2)C1 (centres undefined) the results were Marburg entry inh inconclusive, HCV inhibitor 0%, VACV Venus inh inconclusive, VACV mCherry inh inconclusive, FMDV antiviral -1% and Lassa entry inh inconclusive.
CCOC(=O)c1c(NC(=S)N2CCN(C)CC2)sc(C)c1-c1ccccc1 was read as Marburg entry inh inconclusive, HCV inhibitor -7%, VACV Venus inh -9%, VACV mCherry inh -11%, FMDV antiviral -8% and Lassa entry inh 8.9µM*.
`CC(C)N1C(=O)/C(=C\c2nc3ccccc3c(=O)n2-c2ccccc2)c2ccccc21` gave Marburg entry inh inconclusive, HCV inhibitor inconclusive, VACV Venus inh inconclusive, VACV mCherry inh 11µM*, FMDV antiviral 18µM* and Lassa entry inh inconclusive.
Screening CN1CCC(OC(c2ccccc2)c2ccccc2)CC1 returned Marburg entry inh inconclusive, HCV inhibitor -27%, VACV Venus inh -9%, VACV mCherry inh inactive, FMDV antiviral 0% and Lassa entry inh inconclusive.
Screening CCc1c(-c2ccccc2)nc2sc3c(c2c1N)CCCC3 returned Marburg entry inh inconclusive, HCV inhibitor 25µM*, VACV Venus inh inconclusive, VACV mCherry inh inconclusive, FMDV antiviral -50% and Lassa entry inh inconclusive.
Screening Cc1cc(N2CCOCC2)nc(-c2ccccc2O)n1 returned Marburg entry inh inconclusive, HCV inhibitor inconclusive, VACV Venus inh -20%, VACV mCherry inh -10%, FMDV antiviral 0% and Lassa entry inh inconclusive.
`Cc1ccc(CSc2nnc(SCC(=O)N/N=C/c3c[nH]c4ccccc34)s2)cc1` gave Marburg entry inh inconclusive, HCV inhibitor -9%, VACV Venus inh -10%, VACV mCherry inh inactive, FMDV antiviral 6% and Lassa entry inh inconclusive.
For Cc1ccc(C(=O)N/C(=C\c2cn(C)c3ccccc23)C(=O)NCCCN2CCOCC2)cc1 the results were Marburg entry inh -14%[46.1 µM], HCV inhibitor -4%, VACV Venus inh -20%, VACV mCherry inh inconclusive, FMDV antiviral -9% and Lassa entry inh 8%[46.1 µM].
Screening COc1cc(OC)cc(C(=O)NCCOc2ccccc2)c1 returned Marburg entry inh inconclusive, HCV inhibitor -21%, VACV Venus inh 15%, FMDV antiviral 32% and Lassa entry inh -14%.
Cc1ccccc1NC(=O)C1CC(=O)N(c2ccc3c4c(cccc24)CC3)C1 (centres undefined) was read as Marburg entry inh -10%, HCV inhibitor -11%, VACV Venus inh -24%, VACV mCherry inh -29% and Lassa entry inh -4%.
O=c1cc(-c2ccccc2)nc(Sc2ccc([N+](=O)[O-])cc2[N+](=O)[O-])[nH]1 was read as Marburg entry inh 5%[46.1 µM], HCV inhibitor 0%, VACV Venus inh -4%, VACV mCherry inh -17%, FMDV antiviral 16µM* and Lassa entry inh 17%.
Screening Cc1ccc(N(CC(=O)NC2CCCC2)C(=O)c2ccc(C)s2)cc1 returned Marburg entry inh -17%, HCV inhibitor 11µM*, FMDV antiviral 1% and Lassa entry inh 3%.
Cc1cccc(OCC(=O)N/N=C\c2cc3c(cc2[N+](=O)[O-])OCO3)c1C was read as Marburg entry inh -13%, HCV inhibitor 11µM*, VACV Venus inh -12%, VACV mCherry inh -22%, FMDV antiviral -15% and Lassa entry inh inconclusive.
O=C(Nc1ccc2oc(-c3cccnc3)nc2c1)c1ccc(-c2ccccc2)o1 was read as VACV Venus inh -20%, VACV mCherry inh -16%, FMDV antiviral 35µM* and Lassa entry inh inconclusive.
`O=[N+]([O-])c1cc(CN2CCN(c3cccc(C(F)(F)F)c3)CC2)c2cccnc2c1O` gave Marburg entry inh inconclusive, HCV inhibitor 4µM*, VACV Venus inh -23%, VACV mCherry inh -20%, FMDV antiviral -15% and Lassa entry inh inconclusive.
Screening CCc1sc(C(=O)Nc2nc(-c3ccccn3)cs2)cc1C returned Marburg entry inh inconclusive, HCV inhibitor 18µM*, VACV Venus inh -19%, VACV mCherry inh inconclusive, FMDV antiviral 12% and Lassa entry inh inconclusive.
For CCOc1ccc(C(=O)Nc2ccc3nc(N(CC)CC)cc(C)c3c2)cc1 the results were Marburg entry inh 29%[46.1 µM], VACV Venus inh -14%, VACV mCherry inh 5%, FMDV antiviral 32µM* and Lassa entry inh 10%[46.1 µM].
Screening CSc1ccc(C(=S)N2CCN(Cc3ccccc3)CC2)cc1 returned Marburg entry inh -5%, HCV inhibitor -4%, FMDV antiviral -11% and Lassa entry inh 16µM*.
CCOc1ccc(CCNC(=O)c2cc(=O)[nH]c3ccc(S(=O)(=O)N4CCCCC4)cc23)cc1OCC was read as VACV Venus inh 5%, VACV mCherry inh -9%, FMDV antiviral -14% and Lassa entry inh inconclusive.
O=C(CCCn1c(=O)c2cccn2c2cccnc21)NCCc1ccc(Cl)cc1 was read as HCV inhibitor inconclusive, VACV Venus inh -8%, VACV mCherry inh -12%, FMDV antiviral -14% and Lassa entry inh 1%[46.1 µM].
Screening CC1CCN(c2nc(CN3CCCCC3)nc3scc(-c4ccccc4)c23)CC1 returned Marburg entry inh inconclusive, HCV inhibitor inconclusive, VACV Venus inh -15%, VACV mCherry inh -24%, FMDV antiviral 32µM* and Lassa entry inh inconclusive.

Compound activity from PubChem BioAssay.
